Shown are actives, neighbours in structure and some others; about 1.8% of the full set was active somewhere.
KOR antag MB: antagonists of human kappa opioid receptor OPRK1, Maybridge library; P41145; OPRK1 cells, antagonist mode, fluorescence readout; inhibition, % at 9 µM; 0.4% of 16,000 active; AID 652031; in the data active = inhibition above about 50%
luminol inh ctr: quenches luminol chemiluminescence in Nox1 counter-screen; AID 1823; HRP/luminol/H2O2 chemiluminescence counterscreen; inhibition, % at 6.7 µM; 0.4% of 16,000 active; also: reference of the scale not given here
Nox1 inh: inhibitors of human NADPH oxidase 1 (Nox1) | HT29 cells, luminol chemiluminescence ROS | inhibition, % at 6.7 µM | 0.81% of 16,000 active | AID 1792
NOTCH ag: activates NOTCH signaling in reporter cells. activation, % at 2.5 µM. 0.4% of 15,000 active. NOTCH signaling luciferase reporter cells, luminescence. AID 434982; in the data active = activation above about 2.2%
TLR4 MyD88 blk: TLR4-MyD88 interaction inhibition. O00206. 0.06% of 16,000 active. Cell-based TLR4-MyD88 binding inhibition assay. inhibition, % at 10 µM; in the data active = inhibition above about 45%
Target sequence (O00206 whole entry, looked up): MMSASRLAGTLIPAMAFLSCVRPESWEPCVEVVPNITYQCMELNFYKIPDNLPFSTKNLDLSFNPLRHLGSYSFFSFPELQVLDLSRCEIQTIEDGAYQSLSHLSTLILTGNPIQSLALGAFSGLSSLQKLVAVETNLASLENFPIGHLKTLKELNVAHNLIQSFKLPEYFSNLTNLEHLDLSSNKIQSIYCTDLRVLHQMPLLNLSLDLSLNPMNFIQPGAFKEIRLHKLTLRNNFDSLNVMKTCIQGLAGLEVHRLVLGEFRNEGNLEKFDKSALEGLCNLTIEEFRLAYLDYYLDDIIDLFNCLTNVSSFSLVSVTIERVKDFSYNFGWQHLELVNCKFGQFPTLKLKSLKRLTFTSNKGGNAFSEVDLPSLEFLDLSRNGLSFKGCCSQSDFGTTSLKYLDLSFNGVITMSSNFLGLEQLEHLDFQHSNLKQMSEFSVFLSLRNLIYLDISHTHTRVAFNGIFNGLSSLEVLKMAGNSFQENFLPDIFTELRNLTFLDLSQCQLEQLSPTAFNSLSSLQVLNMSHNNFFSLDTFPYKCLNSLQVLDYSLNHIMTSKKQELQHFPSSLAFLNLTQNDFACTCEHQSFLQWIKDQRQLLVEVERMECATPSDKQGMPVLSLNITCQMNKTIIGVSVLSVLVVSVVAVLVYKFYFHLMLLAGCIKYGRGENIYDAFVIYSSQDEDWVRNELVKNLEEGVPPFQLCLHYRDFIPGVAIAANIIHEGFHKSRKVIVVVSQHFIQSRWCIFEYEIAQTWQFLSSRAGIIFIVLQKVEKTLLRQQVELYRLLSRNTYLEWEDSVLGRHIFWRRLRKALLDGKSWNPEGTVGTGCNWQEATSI
A number is an active result; - = inactive; . = no result shown. Rule as the data show it, unless noted: active = inhibition above about 75%; inactive = the rest.

SMILES	KOR antag MB	luminol inh ctr	Nox1 inh	NOTCH ag	TLR4 MyD88 blk
O=C(NNc1nc(-c2cccs2)cs1)c1ccc(Cl)cc1	-	-	-	-	-
O=S(=O)(c1ccc(Cl)s1)N1CCN(C(c2ccccc2)c2ccccc2)CC1	-	-	-	6.4	-
Clc1ccc2c(Nc3ccc4c(c3)OCO4)ccnc2c1	51	-	-	-	.
O=C(Cc1nn[nH]n1)Nc1ccc(F)c(Cl)c1	-	-	-	.	-
CN(C)c1ccc(/C=C/c2cc[n+](Cc3ccc(F)cc3)cc2)cc1	-	-	-	-	51
O=[N+]([O-])c1ccc(-c2ccc(/C=N/NC(=S)NCC3CCCO3)o2)cc1 (stereo not drawn)	-	-	-	-	50
N#Cc1c(N)sc2c1CCc1ccccc1-2	-	-	103	-	-
OCCCNNC(=S)Nc1ccc(Cl)cc1Cl	-	-	-	-	-
S=C(NNc1c(Cl)cncc1Cl)Nc1ccc(Cl)cc1Cl	62	-	-	-	-
c1ccc2c(c1)Nc1nc3ccccc3nc1O2	-	-	-	-	-
O=[N+]([O-])c1ccc(N/N=C/c2ccc(-c3cccs3)s2)nc1	79	-	-	-	-
Nc1ncc(C(=O)Nc2cccc(F)c2)c(C(F)(F)F)n1	-	-	-	-	-
c1ccc2c(c1)NC(c1ccc3c(c1)OCO3)O2 (stereo not drawn)	-	-	80	-	-
c1ccc2c(c1)Nc1nc3ccccc3nc1N2	-	-	85	-	-
Cc1ccc(C)n1-c1cccc([N+](=O)[O-])c1	-	-	-	-	-
O=C(CSc1n[nH]c(=O)n1-c1ccc2c(c1)OCCO2)c1csc2ccccc12	-	-	-	-	-
S=c1[nH]c2cccnc2s1	-	100	-	-	-
COc1ccccc1C1CCN(c2ccc(CO)cc2[N+](=O)[O-])CC1	-	-	-	-	-
COc1ccc(-c2nc(N(C)c3ccccc3)[nH]c(=O)c2C#N)cc1	-	-	-	3.5	-
CC(C)(C)c1cc2c(=O)[nH]nc(N)c2c(=O)[nH]1	-	-	-	-	-
CCn1c(-c2cccs2)n[nH]c1=S	-	100	-	-	-
CCOC(=O)c1ccc(NC(=O)C(=S)NCc2ccccc2)cc1	-	-	-	-	-
Cc1csc2ncnc(NNS(=O)(=O)c3cc(C(F)(F)F)cc(C(F)(F)F)c3)c12	-	-	102	-	-
O=C1COCC(=O)N1Cc1csc2ccccc12	-	-	-	-	-
N#CC(=NCc1ccc(Cl)cc1)C1=C(O)c2ccccc2C1=O	-	-	-	-	-
SMILES	KOR antag MB	luminol inh ctr	Nox1 inh	NOTCH ag	TLR4 MyD88 blk
CCCCCCSc1n[nH]c(=S)s1	-	96	-	-	-
O=[N+]([O-])c1ccc(C2=NN(c3ccccc3)C(c3ccco3)C2)cc1 (stereo not drawn)	87	-	-	-	70
CSc1nnc(SC2=CC(=O)CC(c3ccccc3)C2)s1 (stereo not drawn)	-	-	-	3.3	-
Cc1cc(S(=O)(=O)Nc2c(C)nn(C)c2C)c(Cl)cc1Cl	-	-	-	-	-
O=[N+]([O-])c1ccc(-c2ccc(/C=N/Nc3ccccc3)o2)cc1	81	-	-	-	-
CC(C)(C)c1nc(N=C(N)N)sc1Br	-	-	-	-	-
O=C(O)C1CC(=O)N(Cc2cccs2)C1 (stereo not drawn)	-	-	-	-	-
CSC(=N)n1nc(SC)nc1N	-	-	-	2.8	-
O=[N+]([O-])/C=C/c1c2ccccc2cc2ccccc12	72	-	-	-	-
O=C(Nc1ccc(F)c(Cl)c1)c1cc(Br)ccc1O	70	-	-	-	-
O=S(=O)(c1cc(Br)c(Cl)s1)N1CCC(Cc2ccccc2)CC1	-	-	-	-	-
Cc1cc(C)c2c(=O)c(-c3cc(C(=O)O)c4cc5ccccc5cc4n3)coc2c1	-	-	-	-	-
O=C(N/C(=C\c1ccc(-c2ccc([N+](=O)[O-])cc2)o1)c1nc2ccccc2[nH]1)c1ccccc1	113	-	-	-	50
O=[N+]([O-])c1ccc(-c2csc(-c3ccc(-c4cccs4)s3)n2)cc1	-	-	-	-	-
CCC(=O)Nc1ccc2c(c1)N(CC)C(C)(C)CC2C (stereo not drawn)	-	-	93	-	-
CCOC(=O)CSC(=NCc1ccccc1)NNC(=O)c1c(C)nc2cc(C)ccn12	-	-	-	-	-
CSc1ncc2c(=O)[nH]cnc2n1	-	-	-	-	-
O=[N+]([O-])c1cccc(C2Oc3ccccc3C3CC(c4ccccc4)=NN32)c1 (stereo not drawn)	-	-	-	-	-
Cn1ncc(C(=O)N=S(C)(=O)c2ccc(Cl)cc2)c1[N+](=O)[O-] (stereo not drawn)	-	-	-	-	-
CSc1nnc(Sc2ncc([N+](=O)[O-])s2)s1	-	-	-	-	-
CCOC(=O)Cn1c(=O)ccc2c(C)cc(C)nc21	-	-	-	-	-
CNC(=S)NNC(=O)c1c(C)nc2cc(C)ccn12	-	-	97	-	-
COc1ccc(-n2c(-c3cccs3)n[nH]c2=S)cc1	-	98	-	-	-
FC(F)(F)c1cccc(CSc2n[nH]c(=S)s2)c1	-	99	-	-	-
O=[N+]([O-])/C=C/c1c(-c2ccc3ccccc3c2)[nH]c2ccccc12	-	-	-	-	-
SMILES	KOR antag MB	luminol inh ctr	Nox1 inh	NOTCH ag	TLR4 MyD88 blk
CC(C)(C)c1csc(NNC(=O)c2ccc(Cl)cc2)n1	-	-	85	-	-
S=C(NCC1CCCO1)N/N=C/c1ccc(Cl)cc1 (stereo not drawn)	-	-	-	-	-
S=c1[nH]c(=S)c2ccccc2[nH]1	-	77	-	-	-
O=C(C1=NNCC1c1ccc2c(c1)OCO2)c1ccc2ccccc2c1 (stereo not drawn)	-	-	-	-	-
O=C1NC(=S)N/C1=C\c1ccccc1Cl	-	75	-	-	-
Fc1ccc(-n2c(Cc3ccsc3)n[nH]c2=S)cc1	-	84	-	-	-
Cc1cc(C#N)c2c(c1)-c1ccccc1CC2	-	-	-	-	-
O=S(=O)(c1ccc2c(c1)CCO2)N1CC=C(c2ccccc2)CC1	-	-	-	-	-
Clc1ccc(N=Cc2ccccc2)cc1	-	-	-	-	-
CCOC(=O)c1ccc(NC(=S)NC)cc1	-	-	-	2.9	-
CCCc1c(C(=O)Nc2ncn[nH]2)cnn1-c1ccccc1	-	-	-	-	-
Cc1cc(NC(=O)CSc2n[nH]c(=O)n2-c2ccc3c(c2)OCCO3)n(-c2ccccc2)n1	-	-	-	2.2	-
CCOC(=O)C1CCN(Cc2cccc(NC(=O)c3cccs3)c2)CC1	50	-	-	-	-
c1ccc2c3c([nH]c2c1)CCCCCC3	-	-	-	-	-
CCOC(=O)C1CCN(Cc2cccc(NC(=O)c3cc(C)on3)c2)CC1	-	-	-	-	.
Cn1ncc(C(=O)NC(=O)Nc2ccc(F)cc2)c1[N+](=O)[O-]	-	-	78	-	-
O=C1/C(=C/c2ccccc2)CC/C1=C\c1ccccc1	-	-	-	-	-
CCOC(=O)c1cc(CSc2nnc(SC)s2)on1	-	-	-	-	-
